Values joined by “and” are separate entries in the source; they are usually repeats but may differ in a detail not shown here. Equal entries are not always repeated. Records with an inconclusive call do not appear. Some compounds were tested as several samples or in several runs, with calls that do not always agree. Active and inactive are the calls of the source. Unless noted, calls follow the shape of the dose curve; as a rule, active = well fitted curve in the direction sought with a large enough effect; inconclusive = small, poorly fitted or top-dose-only effect, or another doubt; inactive = no such curve, though single readings can be large; an effect the other way counts as inactive or inconclusive.
Experiments:
[1] = molecular target: Voltage-gated inwardly rectifying potassium channel KCNH2 (Homo sapiens) (UniProt Q12809); experiment: qHTS Assay for Small Molecule Inhibitors of the Human hERG Channel Activity (AID 588834);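 also: lower thallium flux fluorescence means stronger hERG block; nearly all actives have a fitted effect of over 50% in size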; also: potency is read from the fitted curve at half-maximal effect
Procedure, shortened: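 Kinetic FDSS fluorescence; U2OS + hERG BacMam (~100 virus particles/cell); FluxOR Tl+ flux; ~10 min cpd; AC50 (Hill).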

[2] = molecular target: Luciferin 4-monooxygenase (Photinus pyralis) (UniProt P08659); experiment: Biochemical firefly luciferase enzyme assay for NPC (AID 624030);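 also: purified P. pyralis luciferase at 10 nM with luciferin and ATP substrate; 0% = DMSO and -100% = full luciferase inhibition by PTC124 control; nearly all actives have a fitted effect of over 70% in size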
Procedure, shortened: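 Direct inhibition of firefly luciferase enzyme (10 nM final, 50 mM Tris Acetate) assessed by luminescence within 5 minutes. Percent activity scaled between DMSO and PTC124 positive control, with concentration-effect curves classified by fit quality and response.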

[3] = S16 Schwann cell viability assay (CellTiter-Glo assay) (AID 624031);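 also: cellular ATP luminescence as a viability measure; plate controls were DMSO-treated cells for no effect and cell-free wells for full effect; nearly all actives have a fitted effect of over 70% in size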
Procedure, shortened: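 Native S16 rat Schwann cells, 500-750 cells/well in DMEM with 10% FBS, dosed with compound after overnight culture and incubated 24h at 37 degree Celsius/5% CO2. Viability by CellTiter-Glo luminescence; % activity normalized to no-cell wells and DMSO-treated cells.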

[4] = S16 Schwann cell PMP22 intronic element firefly luciferase assay (AID 624032); also: nearly all actives have a fitted effect of over 30% in size; also: potency is read from the fitted curve at half-maximal effect
Procedure, shortened: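 Luciferase reporter of PMP22 intronic-element expression in stably transfected S16 rat Schwann cells, read by ONE-Glo luminescence after 24 h compound exposure at 37 C. Activity scaled between DMSO (0%) and positive-control PTC124; concentration-effect curves quality-classified.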

[5] = S16 Schwann cell PMP22 intronic element beta-lactamase assay (AID 624044; calls by dose curve;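 also: 0% = DMSO and -100% = potassium clavulanate positive control; nearly all actives have a fitted effect of over 15% in size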)
Procedure, shortened: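 Rat S16 Schwann cells with beta-Lac driven by a PMP22 intronic element, compound-treated 24 h at 37 °C. LiveBLAzer FRET B/G read: 460 nm normalized to potassium clavulanate vs DMSO; 535 nm FRET as viability; concentration-effect curves classified.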

[6] = molecular target: Glutaminase kidney isoform, mitochondrial (Homo sapiens) (UniProt O94925); experiment: qHTS for Inhibitors of Glutaminase (GLS): LOPAC Validation (AID 624146); also: nearly all actives have a fitted effect of over 60% in size; also: potency is read from the fitted curve at half-maximal effect
Procedure, shortened: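 Read-out is an Amplex red fluorescence increase coupled through glutamate oxidase and HRP, measured before and after 30 min room-temperature incubation. hKGA is in 45 mM KH2PO4 (pH 8.2) with 0.02% Tween-20; glutamine added as 1mM solution.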

[7] = qHTS of Trypanosoma Brucei Inhibitors: LOPAC Validation (AID 624147); also: 0% is about no effect
Procedure, shortened: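 Luminescent Kinase-Glo Plus end-point after 45 min room-temperature reaction of T. brucei pyruvate kinase started with 130 uM ADP (final). Buffer TEA 50 mM pH 7.2 with KCl, MgCl2, BSA, Tween-20; titration-based qHTS with fitted concentration-effect curves.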

[8] = molecular target: Glucagon-like peptide 1 receptor (Homo sapiens) (UniProt P43220); experiment: qHTS of GLP-1 Receptor Agonists: LOPAC Validation (AID 624148);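 also: luminescence from a luciferase reporter switched on by cAMP; 0% is about no effect; higher luminescence signal means agonism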
Procedure, shortened: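 Agonism scored as increased luciferase luminescence driven by cAMP in HEK293 clones carrying GLP-1R. Cells settled 12 hours, received compound for 4-6 hr at 37 deg C, 5% CO2, and were read after 12 min detection reagent at RT.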

[9] = qHTS of Nrf2 Activators: LOPAC Validation (AID 624149); also: 0% is about no effect
Procedure, shortened: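 Luminescence read-out of ARE-luciferase activation: AREc32_Fluc cells treated with compounds for 24 hr at 37 deg C, then lysed with Steady-Glo for 30 min at room temperature before reading.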

[10] = HTS Assay for Allosteric Antagonists of the Human D2 Dopamine Receptor: Hit Validation in HTRF (AID 624455); also: potency is read from the fitted curve at half-maximal effect;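 also: stable D1 dopamine receptor cell line scored for blocking the D1 response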
Procedure, shortened: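 First, antagonism was screened by calcium flux in a force-coupled, inducible Hek293 Trex D2 line challenged with EC80 dopamine. Hits then went into an HTRF assay in cells stably expressing D1, testing inhibition of the D1 response.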

[11] = qHTS assay for small molecule agonists of the antioxidant response element (ARE) signaling pathway (AID 651741; active = well fitted activation curve with a large enough effect in the signal ratio; the % refers to the signal ratio; also: potency is read from the fitted curve at half-maximal effect; as to activation: % of control where 0% means no effect)
Procedure, shortened: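 Quantitative HTS in HepG2 cells stably expressing an ARE-beta-lactamase reporter; 16 h compound exposure at 37 C, followed by 2 h room-temperature incubation with LiveBLAzer B/G FRET substrate and fluorescence measurement.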

[12] = qHTS assay for small molecule activators of the p53 signaling pathway (AID 651743; active = well fitted activation curve with a large enough effect in the signal ratio, not every such curve was filed as active; the % refers to the signal ratio; also: % of control where 0% means no effect); settings: HCT-116 p53RE-bla, beta-lactamase FRET ratio, 16 h; activation: stronger effect = higher value
Procedure, shortened: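 Read-out is fluorescence intensity from the LiveBLAzer B/G FRET substrate, added for 2 hours at room temperature after HCT-116 p53RE-bla cells had been incubated with compounds for 16 hours at 37 C.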

[13] = molecular target: Tumor susceptibility gene 101 protein (Homo sapiens) (UniProt Q99816); experiment: qHTS Assay for Iinhibitors of HIV-1 Budding by Blocking the Interaction of PTAP/TSG101: Hit Validation (AID 651600); settings: PTAP peptide/TSG101 UEV interaction, biochemical assay; also: potency is read from the fitted curve at half-maximal effect; nearly all actives have a fitted effect of over 70% in size
Procedure, shortened: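 FITC-PTAP peptide (50 nM final) binding to Tsg101 binding domain (10 uM final) was measured by polarization after 20 min at r.t. with compounds, in 10 mM HEPES pH 7.5 buffer with 0.15 M NaCl and 0.01% Tween 20.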

[14] = Cytotoxicity counterscreen for NFkB agonists and antagonists (AID 624476);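 also: potency is read from the fitted curve at half-maximal effect; cells exposed to compound for 48 hours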
[15] = qHTS Assay for Identification of Small Molecule Agonists for NFkB Signaling Pathway. (AID 624478);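 also: compounds tested together with TNF alpha at its EC50 of 10 pM; 0% is about no effect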
Procedure, shortened: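 ME-180 cervical carcinoma, stable NFkB-RE beta-lactamase reporter; 1000 cells/well, overnight attachment; cpd + TNF alpha 10 pM final, 5 h 37 C; LiveBLAzer 2 h RT; FRET 460/530 nm, ex 405 nm.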

[16] = Cell Proliferation Assay against the TMD8 Cell Line (AID 651645); settings: TMD8 DLBCL cell line proliferation/viability; at 46.1 µM (top of the series) unless noted;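 also: cells exposed to compound for 48 h before reading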
Procedure, shortened: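 Viability by CellTiter-Glo after 48 h compound exposure of 500 log-phase TMD8 cells per well (RPMI, 5% FBS). Percent activity scaled between DMSO (100%) and 9.2 uM final bortezomib (0%).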

[17] = Cell Proliferation Assay against the HBL1 Cell Line (AID 651646); settings: HBL1 DLBCL cells; at 46.1 µM (top of the series) unless noted;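 also: cells exposed to compound for 48 h before reading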
Procedure, shortened: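 Luminescent ATP read-out (CellTiter-Glo) after 48 h compound exposure of HBL1 cells at 37 °C; percent activity was scaled between DMSO as 100% and 9.2 uM bortezomib (final) as 0%.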

Chain of Glutaminase kidney isoform, mitochondrial (Homo sapiens) (O94925 whole entry, looked up, canonical isoform): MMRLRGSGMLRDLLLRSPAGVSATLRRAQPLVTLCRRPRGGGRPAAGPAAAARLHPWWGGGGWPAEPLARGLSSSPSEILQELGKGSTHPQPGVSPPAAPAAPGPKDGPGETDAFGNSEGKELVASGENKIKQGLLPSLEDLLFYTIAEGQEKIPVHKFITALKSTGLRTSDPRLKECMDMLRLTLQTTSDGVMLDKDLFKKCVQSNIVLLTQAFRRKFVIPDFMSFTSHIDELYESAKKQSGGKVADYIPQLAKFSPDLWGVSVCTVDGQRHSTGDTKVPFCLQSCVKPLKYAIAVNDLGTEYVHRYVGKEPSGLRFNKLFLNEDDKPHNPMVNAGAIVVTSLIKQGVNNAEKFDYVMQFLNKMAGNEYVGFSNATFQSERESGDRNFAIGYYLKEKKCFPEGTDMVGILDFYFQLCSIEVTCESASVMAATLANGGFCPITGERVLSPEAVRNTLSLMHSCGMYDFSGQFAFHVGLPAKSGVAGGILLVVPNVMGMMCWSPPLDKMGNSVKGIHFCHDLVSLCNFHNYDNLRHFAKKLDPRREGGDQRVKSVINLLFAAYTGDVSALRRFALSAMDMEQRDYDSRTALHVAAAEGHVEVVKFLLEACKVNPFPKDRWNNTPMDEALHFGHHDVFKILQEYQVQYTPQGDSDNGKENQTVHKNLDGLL
Chain of Glucagon-like peptide 1 receptor (Homo sapiens) (P43220 whole entry, looked up): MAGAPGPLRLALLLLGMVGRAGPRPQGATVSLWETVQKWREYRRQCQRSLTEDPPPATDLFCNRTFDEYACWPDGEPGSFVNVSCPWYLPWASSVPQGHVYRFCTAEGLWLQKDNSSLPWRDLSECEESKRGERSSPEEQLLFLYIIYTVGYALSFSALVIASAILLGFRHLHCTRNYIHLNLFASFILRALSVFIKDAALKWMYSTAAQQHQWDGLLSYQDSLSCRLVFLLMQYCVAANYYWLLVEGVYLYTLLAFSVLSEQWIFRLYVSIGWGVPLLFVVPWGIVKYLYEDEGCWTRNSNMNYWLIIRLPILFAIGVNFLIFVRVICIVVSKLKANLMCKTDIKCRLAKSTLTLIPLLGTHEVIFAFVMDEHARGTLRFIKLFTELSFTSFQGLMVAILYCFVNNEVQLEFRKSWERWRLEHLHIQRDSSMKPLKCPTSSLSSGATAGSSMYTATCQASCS
Chain of Luciferin 4-monooxygenase (Photinus pyralis) (P08659 whole entry, looked up): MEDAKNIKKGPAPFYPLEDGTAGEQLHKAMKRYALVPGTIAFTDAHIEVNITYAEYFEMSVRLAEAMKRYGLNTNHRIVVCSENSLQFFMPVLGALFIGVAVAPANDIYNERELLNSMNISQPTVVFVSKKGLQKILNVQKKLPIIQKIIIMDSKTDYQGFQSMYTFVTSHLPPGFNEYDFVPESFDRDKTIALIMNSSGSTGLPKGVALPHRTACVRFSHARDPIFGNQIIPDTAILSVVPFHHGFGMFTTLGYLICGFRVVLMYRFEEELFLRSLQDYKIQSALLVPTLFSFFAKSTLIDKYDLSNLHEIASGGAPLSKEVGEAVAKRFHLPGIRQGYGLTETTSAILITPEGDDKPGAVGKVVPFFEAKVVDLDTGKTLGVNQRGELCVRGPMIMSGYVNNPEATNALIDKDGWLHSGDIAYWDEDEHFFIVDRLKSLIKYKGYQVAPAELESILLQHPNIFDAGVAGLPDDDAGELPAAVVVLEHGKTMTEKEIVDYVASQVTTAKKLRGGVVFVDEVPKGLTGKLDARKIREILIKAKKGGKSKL
Chain of Voltage-gated inwardly rectifying potassium channel KCNH2 (Homo sapiens) (Q12809 whole entry, looked up): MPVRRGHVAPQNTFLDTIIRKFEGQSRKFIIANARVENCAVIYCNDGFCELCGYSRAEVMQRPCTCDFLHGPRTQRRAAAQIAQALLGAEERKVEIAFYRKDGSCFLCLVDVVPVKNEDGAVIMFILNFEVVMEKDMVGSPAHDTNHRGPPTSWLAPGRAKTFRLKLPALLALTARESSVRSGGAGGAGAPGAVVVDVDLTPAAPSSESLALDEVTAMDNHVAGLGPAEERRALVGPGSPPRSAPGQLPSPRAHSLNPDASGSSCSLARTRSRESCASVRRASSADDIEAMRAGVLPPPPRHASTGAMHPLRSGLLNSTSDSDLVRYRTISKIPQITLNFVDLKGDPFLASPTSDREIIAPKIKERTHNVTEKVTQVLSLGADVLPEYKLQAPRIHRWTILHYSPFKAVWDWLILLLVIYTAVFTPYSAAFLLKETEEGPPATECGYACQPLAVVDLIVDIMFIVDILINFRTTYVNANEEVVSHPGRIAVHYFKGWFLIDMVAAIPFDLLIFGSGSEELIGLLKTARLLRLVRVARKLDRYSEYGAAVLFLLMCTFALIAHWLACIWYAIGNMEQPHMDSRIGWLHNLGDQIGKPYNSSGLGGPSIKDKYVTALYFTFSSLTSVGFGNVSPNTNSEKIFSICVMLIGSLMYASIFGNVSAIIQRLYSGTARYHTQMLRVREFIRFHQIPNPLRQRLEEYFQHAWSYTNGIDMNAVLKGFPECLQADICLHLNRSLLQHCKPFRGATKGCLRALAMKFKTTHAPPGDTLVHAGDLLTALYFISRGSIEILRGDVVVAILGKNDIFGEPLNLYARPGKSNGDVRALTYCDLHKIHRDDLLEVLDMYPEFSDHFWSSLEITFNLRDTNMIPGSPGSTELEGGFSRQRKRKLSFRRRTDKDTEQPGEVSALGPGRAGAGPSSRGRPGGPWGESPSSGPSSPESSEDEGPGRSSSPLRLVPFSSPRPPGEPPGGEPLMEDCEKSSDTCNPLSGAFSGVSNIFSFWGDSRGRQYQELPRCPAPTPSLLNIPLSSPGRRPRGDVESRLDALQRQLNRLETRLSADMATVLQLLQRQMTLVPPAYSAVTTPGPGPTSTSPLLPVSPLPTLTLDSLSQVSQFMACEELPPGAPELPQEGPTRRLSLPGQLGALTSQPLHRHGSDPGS
Chain of Tumor susceptibility gene 101 protein (Homo sapiens) (Q99816 whole entry, looked up, the tested form may be a part): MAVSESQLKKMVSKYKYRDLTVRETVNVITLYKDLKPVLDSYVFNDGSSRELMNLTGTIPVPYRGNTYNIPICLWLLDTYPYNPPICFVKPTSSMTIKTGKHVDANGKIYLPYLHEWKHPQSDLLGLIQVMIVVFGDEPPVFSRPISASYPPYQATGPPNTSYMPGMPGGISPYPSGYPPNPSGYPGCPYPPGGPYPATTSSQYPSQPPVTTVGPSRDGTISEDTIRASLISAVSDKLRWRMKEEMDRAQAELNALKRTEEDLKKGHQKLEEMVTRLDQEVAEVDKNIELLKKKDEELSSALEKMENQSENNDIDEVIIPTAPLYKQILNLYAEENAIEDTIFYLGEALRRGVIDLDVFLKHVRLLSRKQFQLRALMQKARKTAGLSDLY

O=C(c1ccc(F)cc1)C1CCN(CCn2c(=O)[nH]c3ccccc3c2=O)CC1
active: Potency [1] 3.55 µM and 562 nM
inactive: Potency [2] | Potency [3] | Potency [4] | Potency [5] | Potency [6] | Potency [7] | Potency [8] | outcome [9] | Potency [10]

CC(CCc1ccc(O)cc1)NCCc1ccc(O)c(O)c1 (centres undefined)
inactive: Potency [2] | Potency [3] | Potency [4] | Potency [5] | Potency [7] | outcome [9]
inactive and 3.55 µM (active): Potency [1]
active: Potency [10] 3.26 µM

COc1nc(C)nc(Cl)c1NC1=NCCN1
inactive: Potency [1] | Potency [2] | Potency [3] | Potency [4] | Potency [6] | Potency [7] | Potency [8] | outcome [9] | Potency [10]

CC(C)Cc1ccc(C(C)C(=O)O)cc1 (centres undefined)
inactive: Potency [1] | Potency [2] | Potency [3] | Potency [4] | Potency [6] | Potency [7] | Potency [8] | outcome [9] | Potency [10] | Potency [11] | activation [12] -2.52%

OCCN(CCO)c1nc(N2CCCCC2)c2nc(N(CCO)CCO)nc(N3CCCCC3)c2n1
active: Potency [4] 10.2 µM | Potency [13] 18.3 µM
inactive: Potency [1] | Potency [2] | Potency [3] | Potency [6] | Potency [7] | Potency [8] | Potency [10]

CN1C(C(=O)Nc2ccccn2)=C(O)c2ccccc2S1(=O)=O
inactive: Potency [1] | Potency [2] | Potency [3] | Potency [4] | Potency [6] | Potency [7] | Potency [8] | outcome [9] | Potency [10]

NS(=O)(=O)c1cc2c(cc1Cl)NCNS2(=O)=O
inactive: Potency [1] | Potency [2] | Potency [3] | Potency [4] | Potency [6] | Potency [7] | Potency [8] | outcome [9] | Potency [10] | Potency [11] | activation [12] -0.393% and 4.88%

NC(=O)NO
active: Potency [6] 8.91 µM
inactive: Potency [1] | Potency [2] | Potency [3] | Potency [4] | Potency [7] | Potency [8] | outcome [9] | Potency [10]

CC[N+](CC)(CC)CCOc1cccc(OCC[N+](CC)(CC)CC)c1OCC[N+](CC)(CC)CC
inactive: Potency [1] | Potency [2] | Potency [3] | Potency [4] | Potency [6] | Potency [8] | outcome [9] | Potency [10]

CC(C)(Oc1ccc(C2CC2(Cl)Cl)cc1)C(=O)O (centres undefined)
inactive: Potency [1] | Potency [2] | Potency [3] | Potency [4] | Potency [6] | Potency [7] | Potency [8] | outcome [9] | Potency [10] | activation [12] -1.02%

CN(Cc1cnc2nc(N)nc(N)c2n1)c1ccc(C(=O)N[C@@H](CCC(=O)O)C(=O)O)cc1
inactive: Potency [1] | Potency [2] | Potency [3] | Potency [4] | Potency [6] | Potency [7] | Potency [8] | outcome [9]
active: Potency [11] 0.154 µM

CC1(C)O[C@H]2CC(=O)OC[C@]23[C@H]2CC[C@@]4(C)[C@H](c5ccoc5)OC(=O)[C@H]5O[C@]54[C@]2(C)C(=O)C[C@@H]13
inactive: Potency [1]

CCOC(=O)c1ncn2c1CN(C)C(=O)c1cc(F)ccc1-2
inactive: Potency [1] | Potency [2] | Potency [3] | Potency [4] | Potency [6] | Potency [7] | Potency [8] | outcome [9] | Potency [10]

Cc1cn([C@H]2C=C[C@@H](CO)O2)c(=O)[nH]c1=O
inactive: Potency [1] | Potency [2] | Potency [3] | Potency [4] | Potency [6] | Potency [7] | Potency [8] | outcome [9] | Potency [10] | Potency [11]

CCOC(=O)C(C)(C)Oc1ccc(Cl)cc1
inactive: Potency [1] | Potency [2] | Potency [3] | Potency [4] | Potency [5] | Potency [6] | Potency [7] | Potency [8] | outcome [9] | Potency [10] | Potency [11] | activation [12] 3.33%

CS(=O)(=O)CCNCc1ccc(-c2ccc3ncnc(Nc4ccc(OCc5cccc(F)c5)c(Cl)c4)c3c2)o1
3.03%: viability, percent of control [17]
active: Potency [14] 23.5 µM
0.834%: viability (% of control) [16]
inactive: Potency [1] | Potency [2] | Potency [3] | Potency [4] | Potency [5] | outcome [15]

CCC1(c2ccccc2)C(=O)NCNC1=O
inactive: Potency [1] | Potency [2] | Potency [3] | Potency [4] | Potency [6] | Potency [7] | Potency [8] | outcome [9] | Potency [10] | Potency [11] | activation [12] -3.22% and -3.23%

COc1ccc2[nH]cc(CCNC(C)=O)c2c1
inactive: Potency [1] | Potency [2] | Potency [3] | Potency [4] | Potency [6] | Potency [7] | Potency [8] | outcome [9] | Potency [10] | Potency [11] | activation [12] -4% and -3.68% and -2.3%

NC(=O)OCC(COC(N)=O)c1ccccc1
inactive: Potency [1] | Potency [2] | Potency [3] | Potency [4] | Potency [6] | Potency [7] | Potency [8] | outcome [9] | Potency [10]

CC12CC3CC(C)(C1)CC(N)(C3)C2
inactive: Potency [1] | Potency [2] | Potency [3] | Potency [4] | Potency [6] | Potency [7] | Potency [8] | outcome [9] | Potency [10]

CN(C)c1nc(N(C)C)nc(N(C)C)n1
inactive: Potency [1] | Potency [2] | Potency [3] | Potency [4] | Potency [5] | Potency [6] | Potency [7] | Potency [8] | outcome [9] | Potency [10]
